Data taken from PubChem BioAssay (NCI).
About 79,000 compounds went through this panel and 15% of them were active in at least one assay; those are over-represented in the sample as a whole. Unmarked numbers belong to inactive results. Rule as the data show it: active = growth inhibition above about 70%; inactive = the rest.

assay: NCI Yeast Anticancer Drug Screen. Data for the mec2-1 strain (AID 157); settings: S. cerevisiae mec2-1 strain, at 5.0 µM (retest, dose inferred, filed as 0.5), stronger effect = higher value
Summary of the method: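 Strain: mec2-1 (DNA repair/cell cycle alteration). Compound exposure, then growth measured; inhibition expressed relative to vehicle.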

Structure (SMILES)	growth inhibition [%]
CCS(=O)(=O)c1ccc(/C=C/C=N/NC(=S)NCC(C)C)cc1	-25
CCC(=O)Oc1c(Cl)cc(Cl)c2ccccc12	-9
COc1cc2c3c(cccc3c1)C(=O)N(CCN(C)C)C2=O	8
CN(C)c1ccc(C(C#N)=C(C#N)C#N)cc1	-35
O=C(CCCN1CCC2(CC1)CC(=O)N(N1CCCCCC1)C2=O)c1ccc(F)cc1	13
O=C1C2C(C(=O)N1c1ccc(OCc3ccccc3)cc1)C1c3ccccc3C2C2CCCCN21 (configuration not stated)	-5
CCN(CC)CCC(=O)c1ccc(Oc2ccc(F)cc2)cc1	41
O=Nc1c(NO)ccc2nn(-c3ccccc3)nc12	1
CC(=O)SCCC[Si](C)(C)CCCSC(C)=O	-2
O=C(O)C1CCCCC1c1c2ccc(=O)c(O)c-2oc2c(O)c(O)ccc12 (configuration not stated)	-7
Cc1ccc(NN(NC(=O)OC(C)C)C(=O)OC(C)C)cc1	1
O=C1c2ccccc2C(=O)c2cc(CBr)ccc21	32
Cc1c(C(Cc2ccccc2N(C)C(=O)/C=C\C(=O)O)c2c[nH]c3ccccc23)c2ccccc2n1C (configuration not stated)	8
CC(C)/C(Cl)=N\OC(=O)Nc1ccc(F)cc1	35
O=C1OC(=O)C2CCCC3CCCC1C32 (configuration not stated)	-8
CCOC(=O)C(NC(=O)c1ccccc1)(N1CCN(c2cc3c(cc2F)c(=O)c(C(=O)O)cn3C2CC2)CC1)C(F)(F)F (configuration not stated)	-6
COc1ccc(NC(=S)N/N=C(\c2ccccc2)c2ccccn2)cc1	13
